# Bioassay records: PubChem BioAssay, Sanford-Burnham Center for Chemical Genomics
# Rows were chosen to be rich in hits. Some 4% of all compounds tested hit in one or more screens of this group.
# TROY NFkB inh = inhibitors of TROY-driven NF-kB signaling, primary screen, Q293 LMP1-TROYcd cells, NF-kB luciferase, uHTS; 0.98% of 360,000 active; inhibition, % at 10 µM; AID 1347056, 2019; Q293 LMP1-TROYcd NF-kB luciferase reporter, 4 h;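 active means compounds whose plate-normalised and pattern-corrected inhibition of the luciferase reporter signal at the single screening dose is 50% or more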
# HIF-2a inh = HIF-2a reporter inhibitors, primary screen, luminescence, 786-0 RCC cells; inhibition, % at 18.8 µM; 0.72% of 360,000 active; 786-0 RCC cells HIF-2a reporter, luciferase luminescence, overnight;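 active means inhibition of the luminescence signal of 40% or more relative to plate controls, in a single-dose primary screen at 18.75 µM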
# CF NFkB block = inhibitors of PAF-induced NF-kB signaling, primary screen, cell-based, GFP fluorescence, uHTS. AID 588850, 2011. KKLEB NF-kB-GFP reporter, GFP fluorescence overnight. 0.86% of 360,000 active. inhibition, % at 5 µM;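 active means at least 50% inhibition at 5 µM, scaled per plate between neutral and stimulator controls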;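 further: PAF is a Pseudomonas aeruginosa culture filtrate used as stimulus; plate controls were PAF-stimulated DMSO wells for no effect and unstimulated DMSO wells for full effect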
# TWEAK Fn14 block = inhibitors of TWEAK-Fn14 signaling, primary screen, luciferase reporter cells, uHTS; inhibition, % at 10 µM; AID 1159606, 2016; 2% of 360,000 active; TWEAK-stimulated Fn14 reporter cells, luciferase luminescence, 8 h; in the data active means inhibition above about 50%
# KKLEB tox = cytotoxicity in KKLEB CF airway cells, primary screen, cytotoxicity control for CF NF-kB inhibitor project, cell-based, uHTS, fluorescence assay plates; KKLEB CF airway cells viability, ATPlite luminescence, overnight; hits give low values; cells stimulated with P. aeruginosa culture filtrate; activity change (cytotoxicity), % at 5 µM; 0.36% of 360,000 active; AID 602141, 2011;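 active means corrected activity change at or below -50% at 5 µM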
# Peg3 prom inh = Peg3 promoter-driven luciferase inhibitors, primary screen, cell-based, HeLa, luciferase luminescence; HeLa PEG-Prom luciferase reporter, overnight; inhibition, % at 20 µM; 1.7% of 360,000 active;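 active means inhibition of at least 50% at 20 µM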
# The depositor's hits bear a star; nt = no result shown; ! = not active in a repeat.
SMILES,TROY NFkB inh,HIF-2a inh,CF NFkB block,TWEAK Fn14 block,KKLEB tox,Peg3 prom inh
O=C(Nc1ccccc1-c1ccccc1)c1ccccc1,-18,-7,-17,62*,-13,-10
O=C1CC(NNc2nc3ccccc3s2)C(=O)N1c1ccccc1 (stereo not drawn),61*,10,8,4,13,-1
Cn1c2ccccc2c(=O)c2cc(C#Cc3cccc(N)c3)ccc21,-52,-275,-124,-117,0,-286
CCN(CC)CCCNc1ccc(-c2nnc(-c3ccc(OCC(C)C)cc3)o2)cn1,-21,16,3,-71,-19,113*
COc1cc(-c2cc3nc(NCc4cccs4)ccn3n2)cc(OC)c1OC,20,-86,-47,41,-1,9
Cc1ccc(S(=O)(=O)N2CC(=O)Nc3ccccc32)c(C)c1NS(C)(=O)=O,6,16,-2,-4,-5,6
COc1ccc(NC(=O)CN2CCN(c3c(C)cccc3C)CC2)cc1,22,12,2,-19,-18,16
CCC(CC)COC(=O)C1=C(C)NC(=O)NC1c1cc(OC)ccc1OC (stereo not drawn),-26,11,6,104*,-1,5
CCCCCCCCCC[n+]1cccc2c3ccccc3ccc21,51*,7,49,73*,-50*,75*
CCOC(=O)c1c(-c2ccc(C)cc2)csc1NC(=O)c1cccc(N2C(=O)CCC2=O)c1,-2,15,21,-13,-12,38
CCOc1ccc(CCN2C(=S)N([C@@H](Cc3ccc(O)cc3)CN3CCC[C@@H]3CN3C(=S)NC[C@@H]3CC(C)C)C[C@@H]2CC(C)C)cc1,4,-26,33,4,-4,1
CN(C)CCNc1ncnc2c1cnn2-c1ccc(Cl)cc1,18,-207,5,9,-13,-85
COc1ccc(NC(=O)c2oc3ccccc3c2NC(=O)COc2ccccc2OC)c(OC)c1,0,-16,54*,-48,-54*,3
COc1ccc(NC(=O)CCC(=O)c2cccs2)c(OC)c1,2,-55,3,57*,4,-52
O=C(NC1CCCCC1)NC1CC2CCC(C1)N2Cc1nnnn1Cc1ccc2c(c1)OCO2 (stereo not drawn),nt,7,13,87*,1,6
COc1ccccc1C(=O)N1CCN(Cc2ccc3c(c2)OCO3)CC1,3,29,15,-28,-9,-91
Cc1c(C(=O)N/N=C/c2ccc(Cl)cc2)[nH]c2ccc(Cl)cc12,44,13,62*,48,-44,2
O=C(N/N=C/c1ccc2c(c1)OCO2)c1cccs1,-32,-229,-14,-9,-1,-257
Cc1ccc(CNC(=O)CS(=O)Cc2nc(-c3ccccc3F)oc2C)cc1 (stereo not drawn),-22,2,-10,9,13,4
CC(OC(=O)c1ccccc1Oc1ccccc1)C(=O)NC1CC1 (stereo not drawn),59*,6,-14,10,0,16
COc1ccccc1C=NNC(=O)NN=Cc1ccccc1OC,-12,-181,-14,3,-23,-144
Cc1ccc(C(=O)N/C(=C/c2ccc(Cl)cc2)C(=O)NCC2CCCO2)cc1 (stereo not drawn),18,22,-8,77*,7,-5
O=C(N/N=C/c1cn(-c2ccccc2)nc1-c1ccc(F)cc1)c1ccc(Br)o1,13,-84,-20,53*,-2,-71
CC(C)C1C(=O)N(Cc2cn(Cc3ccco3)nn2)CCS(=O)(=O)N1Cc1ccc(-c2cccc(N(C)C)c2)cc1 (stereo not drawn),-7,5,-6,-4,-1,20
Nc1cccc(-c2nc3cc(S(=O)(=O)c4ccc5oc(-c6cccc(N)c6)nc5c4)ccc3o2)c1,-26,-5,-10,-12,9,73*
SMILES,TROY NFkB inh,HIF-2a inh,CF NFkB block,TWEAK Fn14 block,KKLEB tox,Peg3 prom inh
COc1ccc(CNC(=O)CSc2nc(SC)ns2)cc1,20,0,1,9,-1,6
COc1cc(CNC(=O)Nc2nc(C(N)CCc3ccccc3)cs2)cc(OC)c1OC (stereo not drawn),-2,2,13,-6,-17,40
O=C(Nc1ccccc1Oc1ccccc1)[C@@H]1O[C@H](CO)[C@H](O)[C@H](O)[C@H]1O,-3,13,-23,-3,6,8
O=C(NC(=S)Nc1ccc(N2CCOCC2)cc1)c1ccc2c(c1)OCCO2,60*,-7,15,51*,-12,-90
Cc1cc(C)nc(Sc2ncnc3c2oc2ccccc23)n1,-31,-122,32,56*,-6,-71
Cc1ccc(-c2nc3cc(N)ccc3o2)cc1,-12,-75,-14,70*,-9,-125
O=C(Oc1ccc(Cl)c2cccnc12)c1cccc([N+](=O)[O-])c1,5,-1,28,21,-32,18
O=C(O)CC(C(=O)O)c1ccc(OCCCCOc2ccc(C(CC(=O)O)C(=O)O)cc2)cc1 (stereo not drawn),-3,17,-2,-14,1,8
COc1cccc(N(CC(=O)NCCSCc2ccc(Cl)cc2)S(C)(=O)=O)c1,5,22,-11,1,3,14
CCC(=O)N1CCN(c2nc(CC)nc3sc4c(c23)CCCC4)CC1,-18,14,12,3,-14,3
CCOC(=O)C(Cc1ccc(NC(C)=O)cc1)N1C(=O)c2ccccc2C1=O (stereo not drawn),-12,-11,1,1,13,-6
CC(=O)NCCc1ccc(S(=O)(=O)Nc2ccc3c(c2)OCCO3)cc1,43,12,10,55*,7,-8
O=C(CC(c1ccccc1)c1ccccc1)Nc1ccc2c(c1)OCCO2,22,14,10,52*,-5,-53
COc1cccc(-c2n[nH]nc2C2=CC(=O)C[C@H](c3ccc(F)cc3)C2)c1,16,11,17,-20,-7,22
O=c1ccc(N=Nc2ccccc2)ccc1O,-29,-40,-11,2,3,-30
CCN1CCN(c2cc(C)c3cc(NC(=O)CCC(=O)Nc4ccc(OC)cc4OC)ccc3n2)CC1,-11,-26,-18,4,4,4
COCCNC(=O)C1(C)CCCN(Cc2ccc(-c3ccccc3)o2)C1 (stereo not drawn),-6,9,4,-17,7,17
CN(C)S(=O)(=O)c1cccc(-c2nn(-c3ccccc3)cc2/C=C2\SC(=S)NC2=O)c1,67*,0,53*,64*,-17,60*
CC(C)C[C@@H](CN1CCC[C@@H]1CN1C(=S)NC[C@@H]1Cc1ccccc1)N1C[C@H](Cc2ccc(O)cc2)N(CC2CCCCCC2)C1=S,24,-4,45,14,-18,44
CCOC(=O)C(Cc1c[nH]c2cc([N+](=O)[O-])ccc12)(NC(C)=O)C(=O)OCC,-2,2,-36,5,12,12
C=CCSc1nnc(NC(=O)c2cn(CC)c3nc(C)ccc3c2=O)s1,5,-2,-2,90*,-4,-7
OC[C@@H]1CN(CCN2CCOCC2)C[C@H](n2cnc3c(N4CCOCC4)ncnc32)O1,-17,-6,-6,5,-2,-11
